Screening data deposited in PubChem BioAssay by National Center for Advancing Translational Sciences (NCATS).
KB-V1 MDR tox = kills drug-selected multidrug resistant KB-V1 cells; KB-V1 MDR cells viability, CellTiter-Glo, 72 h; Potency, µM (titrated, usually from 46.1 µM), actives largely listed as cytotoxic; 400,000 compounds, 3.4% hits; note: % is set by controls: 0 for no effect and ±100 for the full control effect; nearly all actives have a fitted effect of over 60% in size
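Cytotoxicity toward P-gp-expressing KB-V1 cells was determined as loss of CellTiter-Glo luminescence after 72 h at 37 degrees C. Compounds were tested in quantitative HTS format across a concentration range, with curves fitted to normalized data.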
HT1080NT lethal = kills 2HG-producing HT-1080-NT fibrosarcoma cells | HT-1080-NT fibrosarcoma viability, CellTiter-Glo ATP luminescence, 48 h | Potency, µM (titrated, usually from 46.1 µM), for the others: at the highest dose activity, negative = less viability, hits mostly cytotoxic | 360,000 compounds, 1.6% hits | AID 686970;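 note: NT is the 2HG producing partner of a matched IDH1 knockdown line; 0% = DMSO-treated cells and -100% = media-only wells without cells; nearly all actives have a fitted effect of over 55% in size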
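Viability by CellTiter-Glo luminescence after 48 h compound exposure at 37C of HT-1080-NT cells (750/well, RPMI, 5% FBS). % activity scaled between DMSO wells and medium-only wells, then curve-fitted and categorized by curve class.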
HT1080 IDH1KD tx = toxicity to HT-1080 IDH1 knockdown cells (counter line); HT-1080 IDH1 knockdown viability, ATP luminescence, 48 h; 360,000 compounds, 2% hits; Potency, µM (doses to about 46.1 µM), inactives show top-dose activity, negative = toxicity, hits mostly cytotoxic;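 note: 0% = DMSO wells and -100% = cell-free medium wells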
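% activity derives from luminescence (CellTiter-Glo), normalised to DMSO and no-cell wells. HT-1080-IDH1KD cells, 750/well, had 48 h compound exposure at 37 °C.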
MCF10A rerep = induces DNA re-replication in MCF 10a normal breast cells. Potency, µM (titrated, usually from 46.1 µM), inactives show top-dose activity, positive = re-replication, actives largely listed as activators. MCF 10A DNA re-replication, Hoechst nuclear intensity, 48 h. 350,000 compounds, 2.9% hits; note: % of control where 0% means no effect; nearly all actives have a fitted effect of over 50% in size
SW480 rerep = inducers of DNA re-replication in SW480 colon cancer cells; SW480 DNA re-replication, Hoechst DNA content imaging, 48 h; Potency, µM (titrated, usually from 46.1 µM), for the others: top-dose re-replication activation, hits mostly activators; 340,000 compounds, 1.8% hits; AID 624297; note: % of control where 0% means no effect; nearly all actives have a fitted effect of over 55% in size
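Compounds, transferred as 23 nL by pin tool, were incubated with cells for 48 hr; DNA content per nucleus was then quantified by Hoechst staining and fluorescence plate imaging.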
KB-3-1 tox = kills parental KB-3-1 adenocarcinoma cells. KB-3-1 viability, CellTiter-Glo ATP luminescence, 72 h. Potency, µM (highest dose often 46.1 µM), usual class: cytotoxic. 400,000 compounds, 1.4% hits; note: % is set by controls: 0 for no effect and ±100 for the full control effect; nearly all actives have a fitted effect of over 60% in size
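Screening of KB-3-1 cells (DMEM, 10% FBS, phenol-red free) ran from lowest to highest compound concentration; after 72 h at 37 °C viability was read luminescently and curves fitted.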
Active calls of the source: *; i = inactive; u = inconclusive; x = no result given; [ ] = another dose, or the depositor's remark. In the library only some 7.9% were active in any assay of this set; here they are far more common. Calls come from the whole dose curve; as a rule, active = well fitted curve in the direction sought with a large enough effect; inconclusive = small, poorly fitted or top-dose-only effect, or another doubt; inactive = no such curve, though single readings can be large; an effect the other way counts as inactive or inconclusive. Potency is the fitted concentration of half-maximal effect.

SMILES | KB-V1 MDR tox | HT1080NT lethal | HT1080 IDH1KD tx | MCF10A rerep | SW480 rerep | KB-3-1 tox
COC(=O)c1ccc(NS(=O)(=O)c2ccc3[nH]c4c(c3c2)CCCCC4)cc1 | 23µM* | x | x | x | x | u
O=C(CCc1c[nH]c2ccccc12)N1CCN(c2ccc(O)cc2)CC1 | u | u | 13µM* | u | u | i
CC1CCN2c3cc(Cl)ccc3CC3(C(=O)OC(C)(C)OC3=O)C2C1 (stereo not given) | i | x | x | x | x | i
O=S(=O)(NCc1nnnn1-c1ccc(F)cc1)c1ccc(F)cc1 | i | -2% | 2% | x | x | i
c1ccc(-c2cc(-c3nc4ccccc4[nH]3)c3ccccc3n2)cc1 | 16µM* | -29% | u | u | -1% | 16µM*
Cc1onc(-c2c(Cl)cccc2Cl)c1C(=O)N1CCc2ccccc2C1 | 21µM* | -16% | -17% | 10% | -94% | i
COCCn1c(SCC(=O)Nc2nc(C)c(Cl)cc2Cl)nc2ccccc21 | u | -21% | -8% | 17% | -7% | i
COc1cccc(CSc2nc3ccccc3cc2C=O)c1 | u | 18µM* | 21µM* | 13µM* | 1.3µM* | u
COc1ccc(-c2nn(-c3ccccc3)cc2/C=N/NC(N)=S)cc1OC | u | 0.73µM* | 0.65µM* | 1.6µM* | 2.1µM* | i
CCOCCCNC(=O)c1cnc2sc(N3CCCCC3)nn2c1=O | i | x | x | x | x | i
COC(=O)Cn1ccc(-c2ccc(Cl)cc2)c(C#N)c1=O | i | 12% | 4% | 0% | -4% | i
Cc1cc(NC(=O)/C=C/c2ccc(Cl)cc2)no1 | i | -2% | -3% | 9% | 6.5µM* | i
CCC(c1nnnn1C(C)(C)C)N1CCN(c2cc(Cl)ccc2C)CC1 (stereo not given) | i | -14% | -20% | 13µM* | u | i
CCn1c(-c2cc(OC)c(OC)c(OC)c2)n[nH]c1=S | 10µM* | 9% | 7% | -7% | 4% | i
CCn1c(COc2ccc(C)cc2)nnc1SCC(=O)Nc1cc(OC)ccc1OC | u | 5% | -13% | 11% | 7% | i
O=C1NC(c2ccccc2Cl)Nc2ccccc21 (stereo not given) | u | u | u | u | 16µM* | u
Cc1ccc(CN2CCN(CC(=O)N=Nc3c(O)[nH]c4ccccc34)CC2)cc1 | u | -14% | -24% | u | -5% | i
COc1ccc(NC(=O)C(NC(=O)OC(C)(C)C)C(C)OCc2ccccc2)cc1 (stereo not given) | 4.1µM* | -28% | u | 6% | -1% | i
CCOC(=O)c1c(NC(=O)CC2Nc3ccccc3NC2=O)sc(C)c1C (stereo not given) | i | -5% | -10% | u | u | i
CCCCCCCCCC[n+]1cc(Br)cc(Br)c1 | i | x | x | x | x | u
COc1cccc(NC(=O)CSc2nc3ccccc3cc2Cc2ccccc2)c1 | i | 9% | 4% | 0% | 0% | i
S=c1[nH]nc(-c2ccc(Cl)cc2)n1/N=C/c1cccs1 | i | -22% | u | -15% | 9.2µM* | i
OC[C@@H]1CN(Cc2ccc(Cl)cc2)C[C@H](n2cnc3c(N4CCOCC4)ncnc32)O1 | i | u | 3% | x | x | i
O=S(=O)(c1ccc(Br)cc1)c1nnn2c1nc(Nc1cccc(C(F)(F)F)c1)c1sccc12 | i | x | x | x | x | i
NC(N)=N/N=C/c1ccc(Cl)cc1Cl | u | u | 16µM* | 1% | u | u
Cc1cc(NC(=O)CSCC(=O)Nc2ccccc2N2CCCCC2)no1 | i | -6% | -20% | 29% | u | i
COCCCNC(=S)NNC(=O)Cn1nc(C)c(Br)c1C | i | 15% | 17% | 1% | -4% | i
